PubChem BioAssay AID720565 (National Center for Advancing Translational Sciences (NCATS), 2013)
Records with an inconclusive call do not appear. Calls of active or inactive are those of the source. Calls come from the whole dose curve; as a rule, active = well fitted activation curve with a large enough effect; inconclusive = small, poorly fitted or top-dose-only effect; inactive = no such curve, though single readings can be large or run the other way.

assay: qHTS for small molecules that induce genotoxicity in ELG1 expressing cells: Confirmatory Assay for Cherry-picked Compounds; conditions: ELG1-luciferase reporter cells, luminescence, 16 h; series mostly up to 46.1 µM; note: nearly all actives have a fitted effect of over 35% in size
Summary of the method: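 Activation readout: ONE-Glo luciferase signal from ELG1 reporter cells, 2,000 per well, after 16 hr compound incubation at 37 C. Increased ELG1-driven luminescence reflects genetic stress.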
Potency is the fitted concentration of half-maximal effect.

| SMILES | Potency |
| --- | --- |
| CCOC(=O)N1CCN(C(=O)CSCC(=O)Nc2nc(-c3ccc(-c4ccccc4)cc3)cs2)CC1 | inactive |
| Cc1nc2cc(-c3ccccc3)nn2c(N)c1-c1ccccc1 | 0.629 µM (active) |
| COc1ccc(-c2nc(-c3cccnc3)no2)cc1 | 3.97 µM (active) |
| CCOC(=O)c1cc(-c2cc(OC)c(OC)c(OC)c2)nc2c1c(=O)[nH]c(=O)n2Cc1ccccc1 | 25 µM (active) |
| O=c1c2ccccc2oc2c1ccc1ccccc12 | 15.8 µM (active) |
| Oc1ccc(CCc2ccccc2F)c2cccnc12 | 14.1 µM (active) |
| ICC[n+]1csc2ccccc21 | 14.1 µM (active) |
| COc1ccc(/C=C/c2cnc3ccccc3n2)cc1OC | 0.112 µM (active) |
| C=C1C(c2ccc(C)cc2)=CCc2cc(C)cc(C)c21 | 5 µM (active) |
| CN(C)c1ccc(N=Nc2ccc(/C=C/c3ccnc4ccccc34)cc2)cc1 | 4.45 µM (active) |
| CC(=O)Nc1ccc(SCC(=O)c2cc(C)n(Cc3cccs3)c2C)cc1 | 1.12 µM (active) |
| COc1ccc(-c2cc3cc4c(cc3cn2)OCO4)cc1 | 1.77 µM (active) |
| C(=C\c1c[nH]c2ccccc12)/c1ccc2ccccc2n1 | 0.141 µM (active) |
| CN(C)c1ccc(/C=C/c2ccnc3ccc(F)cc23)cc1 | 0.354 µM (active) |
| Cc1ccc(C)c(N2CCN(C(=O)CCc3nc(-c4cccc(Cl)c4)no3)CC2)c1 | 12.5 µM (active) |
| Cc1ccc2nc3sc(C(=O)NCc4ccco4)cc3cc2c1 | 7.05 µM (active) |
| O=C(Nc1ccccn1)c1sc2ccccc2c1Cl | 0.223 µM (active) |
